# Assay outcomes as filed in PubChem BioAssay.
# p53 reactivator – re-activators of mutant p53; 320,000 compounds, 0.063% hits; H1299 p53-A138V BP100-luciferase reporter, luminescence, 24 h; Potency, µM (series often up to 92.2 µM), inactives show at the highest dose activity change, positive = activation, usual class: activators; note: potency is the fitted concentration of half-maximal effect; % of control where 0% means no effect; nearly all actives have a fitted effect of over 45% in size
#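 H1299 (p53-null), stable ts p53-A138V + BP100-Luc; 1000 cells/well, Opti-MEM/10% FBS; cpd 4 pt, 1:5; 24 h, 37 deg C, 5% CO2; detection reagent 10 min RT; luminescence.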
# HEK293 tox – cytotoxicity in counter-screen for GLP-1R inverse agonists | Potency, µM (doses to about 38.3 µM), for inactives: at the top dose activity change, negative = inhibition, most hits filed as inhibitors | HEK293 cAMP-luciferase reporter cells, luminescence, 24 h | 410,000 compounds, 0.13% hits;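 note: loss of luciferase light is scored as toxicity; potency is the fitted concentration of half-maximal effect; % is set by controls: 0 for no effect and ±100 for the full control effect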
#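 To flag toxic compounds, the library was rerun on cells for 24 hr at 37 deg C and 5% CO2. Viability-linked luminescence was captured 12 min after adding luciferase detection reagent.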
# LDHA block – blocks human lactate dehydrogenase A. P00338. purified LDHA, NADH/diaphorase-resazurin fluorescence; hits give low values. activity change, % (values are at about 110 or 230 µM). 480,000 compounds, 0.15% hits. AID 1347041; in the data active = activity change below about -30%; inconclusive = mostly about -25% to -30%;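 note: plate controls were DMSO wells for no effect and wells without enzyme for full effect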
#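 Human LDH5 at 2 nM final in Tris HCl pH 7.4 with 0.06 mM NADH and 0.2 mM pyruvate, reacted 5 minutes at room temperature. Remaining NADH coupled via diaphorase/resazurin; resorufin fluorescence read at 0 and 20 minutes, normalized to enzyme-free and DMSO wells.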
# ClpP mod – qHTS Assay for Activators of ClpP. purified B. subtilis ClpP, FRET peptide cleavage, 20 min. ATP-dependent Clp protease proteolytic subunit (Bacillus subtilis (strain 168)), P80244. AID 651965, 2013. 340,000 compounds, 1.9% hits. Potency, µM (titrated, usually from 57.5 µM), for the others: at the highest dose activity change, negative = active; active = well fitted falling curve with a large enough effect; inconclusive = small, poorly fitted or top-dose-only effect; inactive = no such curve, though single readings can be large or run the other way; note: potency is the fitted concentration of half-maximal effect; the source files actives as falling curves though it sought activators and does not explain the sign; nearly all actives have a fitted effect of over 65% in size
# Target sequence (P80244 whole entry, looked up): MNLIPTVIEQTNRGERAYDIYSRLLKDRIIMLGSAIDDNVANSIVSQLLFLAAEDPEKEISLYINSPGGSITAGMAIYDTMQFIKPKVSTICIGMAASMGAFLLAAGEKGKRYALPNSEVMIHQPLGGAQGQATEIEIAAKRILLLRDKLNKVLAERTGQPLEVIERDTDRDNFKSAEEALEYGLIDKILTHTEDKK
#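 Purified B. subtilis ClpP, 10 microg/mL final in Tris/HCl pH8 with KCl, BSA, glycerol and Tween-20, cleaved an Abz/nitrotyrosine-quenched decapeptide. Fluorescence (ex 320, em 430) was read at 0 and 20 min at room temperature. Delta was normalized to 5.8 microM ADEP and DMSO/no-enzyme controls.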
# GLP1R ag – agonists of human GLP-1 receptor. P43220. 380,000 compounds, 0.007% hits. Potency, µM (titrated, usually from 45.6 µM), without a hit: top-dose activation, most hits filed as activators. HEK293 GLP-1R CRE-luciferase, luminescence, 4-6 h; cells express a hypersensitive GLP-1R form; note: potency is the fitted concentration of half-maximal effect; % of control where 0% means no effect
# Target sequence (P43220 whole entry, looked up): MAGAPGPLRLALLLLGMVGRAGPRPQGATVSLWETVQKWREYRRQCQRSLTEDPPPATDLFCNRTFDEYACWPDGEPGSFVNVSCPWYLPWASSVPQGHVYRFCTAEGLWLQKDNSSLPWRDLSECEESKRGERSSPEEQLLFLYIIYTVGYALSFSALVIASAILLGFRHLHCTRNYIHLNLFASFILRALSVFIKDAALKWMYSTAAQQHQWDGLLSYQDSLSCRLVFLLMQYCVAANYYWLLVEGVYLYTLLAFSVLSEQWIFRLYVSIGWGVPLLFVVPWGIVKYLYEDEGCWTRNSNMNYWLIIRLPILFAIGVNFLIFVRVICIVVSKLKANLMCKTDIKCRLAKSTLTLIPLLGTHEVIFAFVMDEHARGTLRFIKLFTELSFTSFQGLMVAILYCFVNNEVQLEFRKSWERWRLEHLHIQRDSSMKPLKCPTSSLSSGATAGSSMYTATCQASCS
# GLP-1R inv ag – GLP-1 receptor (human) inverse agonism | AID 624417 | 410,000 compounds, 1.6% hits | Potency, µM (series often up to 38.3 µM), for inactives: at the highest dose activity change, negative = inhibition, most hits filed as inhibitors | P43220 | HEK293 GLP-1R CRE-luciferase, luminescence, 24 h; GLP-1R form is constitutively active; note: potency is the fitted concentration of half-maximal effect; % is set by controls: 0 for no effect and ±100 for the full control effect; nearly all actives have a fitted effect of over 55% in size
#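 Assay principle: reduced luminescence from a cAMP-responsive reporter in HEK293 cells co-expressing a constitutively active GLP-1R. Conditions: 24 hr compound incubation, 37 deg C, 5% CO2.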
# * marks the source's active call; other numbers are inactive results; i = inactive; ? = inconclusive; . = no result given; ! = repeats disagree. This is a sample that favours compounds with a hit; in the whole collection about 2.9% have one here. Unless noted, calls come from the whole dose curve; as a rule, active = well fitted curve in the direction sought with a large enough effect; inconclusive = small, poorly fitted or top-dose-only effect, or another doubt; inactive = no such curve, though single readings can be large; an effect the other way counts as inactive or inconclusive.
SMILES,p53 reactivator,HEK293 tox,LDHA block,ClpP mod,GLP1R ag,GLP-1R inv ag
NC(=S)N/N=C1/CCSc2ccc3ccccc3c21,9%,2µM*,-5,.,14%,2.2µM*
CCOc1ccccc1NC(=O)c1cc(S(=O)(=O)N2CCOCC2)ccc1C,-2%,3%,-9,-1%,0%,1%
N#CC(C#N)=Cc1cn(-c2ncc(C(F)(F)F)cc2Cl)c2ccccc12,6%,-9%,1,16µM*,-2%,7.9µM*
CCO[C@H]1OC(C(=O)N2CCOCC2)=C[C@@H](C)[C@@H]1CCCO,4%,5%,-4,-4%,-6%,-1%
CCC(=O)N1CCc2cc(Br)cc(S(=O)(=O)Nc3c(C)n(C)n(-c4ccccc4)c3=O)c21,0%,.,.,.,.,.
CSCCC(NC(=O)c1occc1C)C(=O)O (configuration not stated),10%,5%,0,25µM*,-12%,-10%
CCOC(=O)c1cc2c(=O)n3ccccc3nc2n(Cc2ccco2)c1=NC(=O)c1cccnc1,-8%,i,10,3.2µM*,11%,24%
Cc1ccc(C)c(N2CCN(S(=O)(=O)c3cccc4cccnc34)CC2)c1,-3%,4%,-5,.,15%,10µM*
CCN1CCN(CCNC(=O)C2CCCN(Cc3nc(-c4cccc(Cl)c4)oc3C)C2)CC1 (configuration not stated),1%,-27%,1,-1%,-3%,?
COc1cccc(CNC(=O)CCNS(=O)(=O)c2ccc(C)cc2)c1,-4%,-1%,2,1%,-7%,-29%
C/C(=N\NC(=O)c1ccc(-c2ccccc2)cc1)C1C(=O)c2ccccc2C1=O,4%,?,-2,0%,3%,?
Cc1ccc(C(=O)C(C(=O)/C=C/c2ccccc2)=C2SCCCS2)cc1,-28%,?,-3,0%,-5%,2µM*
CCOC(=O)CCC(NC(=O)CCCCC(=O)NC(CCC(=O)OCC)C(=O)OCC)C(=O)OCC (configuration not stated),10%,-7%,-8,0%,-5%,9%
Cc1c(Br)c([N+](=O)[O-])nn1CCCC(=O)N1CCN(c2ccccc2)CC1,-7%,-16%,0,14µM*,2%,?
O=C(c1ccco1)N1CCN(c2nc(C3CC3)nc3c2nnn3Cc2ccccc2Cl)CC1,-8%,3%,-10,-15%,7%,10µM*
O=C(c1cccc(Cl)c1)N1CCN(Cc2ccc3c(c2)OCO3)CC1,10%,-10%,-1,0%,3%,?
O=C(c1ccccc1)N(Cc1nc2ccccc2c(=O)[nH]1)C1CCCCC1,2%,-12%,-9,.,16%,?
CN1CCN(C2CCCCC2NS(=O)(=O)c2ccccc2)CC1 (configuration not stated),10%,-1%,-1,-1%,-1%,-6%
COc1cccc(NC(=O)c2cn(C3CCCCC3)c(=O)c3c2c2ccccc2n3C)c1,.,1%,-6,32µM*,.,?
Cc1cc(OCC(=O)Nc2ccccc2N2CCCC2)ccc1C(C)C,14%,18%,1,2%,25%,11µM*
Cc1cc(-c2csc(NC(=O)c3cccc(S(=O)(=O)N(C)C)c3)n2)c(C)n1-c1ccccc1,10%,-11%,-8,14µM*,4%,17%
Cc1ccccc1NS(=O)(=O)c1ccc(OCC(=O)N2CCCC2)cc1,-1%,-5%,-1,28µM*,7%,4%
COc1ccc(CNC(=O)C(c2ccc(C)o2)N(Cc2cccs2)C(=O)Cc2cccs2)cc1 (configuration not stated),-8%,?,0,0%,-6%,8.9µM*
O=C(NC1CCCC1)C(c1ccc(F)cc1)N(C(=O)c1csnn1)C1CC1 (configuration not stated),0%,-2%,-4,-1%,4%,-29%
FC(F)(F)c1cccc(-n2cc(-c3ccccc3)c3c(N4CCCCC4)ncnc32)c1,.,-10%,-5,0%,.,1%
SMILES,p53 reactivator,HEK293 tox,LDHA block,ClpP mod,GLP1R ag,GLP-1R inv ag
Cc1cc(/C=C2\C(=N)N3N=C(C(C)C)SC3=NC2=O)c(C)n1Cc1ccccc1,-2%,7%,1,.,0%,14%
CCn1c2ccccc2c2cc(NC(=O)N3CCCCC3)ccc21,.,-8%,5,3%,17%,10µM*
Cc1noc(C)c1NC(=O)Nc1cccc2c1O[C@H](CN(C)S(C)(=O)=O)[C@@H](C)CN([C@H](C)CO)C2=O,2%,3%,4,2%,-4%,2%
C=CCn1c2ccccc2n2nc(C)c(=O)nc12,-12%,20%,0,22µM*,29%,63%
CCOC(=O)C1C(C#N)=C(N)OC(C)=C1c1ccncc1 (configuration not stated),2%,14%,9,32µM*,-24%,6%
C/C=C(/C)C(=O)OC1c2c(ccc3ccc(=O)oc23)OC(C)(C)C1OC(C)=O (configuration not stated),-8%,-13%,1,16µM*,6%,?
CC(NC(=O)C(Cc1ccccc1)n1cccc1)c1ccccc1 (configuration not stated),1%,2%,-4,.,6%,11µM*
CCN(CC)CCCNC(=O)c1cn(CC(C)C)c(=O)c2c1c1ccccc1n2C,-6%,-4%,0,16µM*,26%,?
COC(=O)c1[nH]c2ccccc2c1NC(=O)Oc1ccccc1,18%,-7%,2,28µM*,-2%,0%
COc1cc(CN(C)CCc2ccccn2)cc(OC)c1OC,-4%,-18%,-31*,-2%,-7%,-11%
Cc1cc(C)c(C(N)=O)c(NCCc2ccccc2)n1,4%,-13%,-12,35µM*,-7%,0%
O=C(CSc1nnc(-c2ccc(Cl)cc2)n1CC1CCCO1)NC1CCS(=O)(=O)C1 (configuration not stated),-5%,23%,-2,-4%,1%,18%
NC(=O)Cn1cc(/C=N\NS(=O)(=O)c2cccc([N+](=O)[O-])c2)c2ccccc21,-1%,-2%,-9,-1%,1%,10%
COc1cccc(-c2noc(CN(C)S(=O)(=O)c3ccc(C)cc3)n2)c1,.,.,6,.,.,.
CC(OC(=O)CC1CC2CCC1C2)C(=O)Nc1cccc(S(=O)(=O)N2CCOCC2)c1 (configuration not stated),-1%,1%,0,.,17%,?
COc1ccc(NC(=O)c2cccnc2Nc2ccc(OC)cc2)cc1,-13%,-9%,-1,0%,9%,10µM*
O=C(Nc1ccc2[nH]c(=O)[nH]c2c1)C(Cc1ccccc1)n1cnnn1 (configuration not stated),.,.,17,.,.,.
CN1CCN(c2ccc(S(=O)(=O)N3CCCCC3)cc2NC(=O)/C=C/c2ccc(OC(F)F)cc2)CC1,?,?,1,-8%,0%,?
